Assay [1] addresses Glutathione peroxidase 1 (Homo sapiens) (UniProt P07203). Nature of the assay: Primary qHTS Assay for Inhibitors of Recombinant Selenoprotein Glutathione Peroxidase 1 (GPX1) (AID 1845191). Note: nearly all actives have a fitted effect of over 65% in size. Note: potency is the fitted concentration of half-maximal effect. The method, boiled down:
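GR-coupled readout: NADPH consumption tracked by fluorescence, ex 340/em 450 nm, at t=0 and after 15 min at RT. Final mix 10 nM GPX1, 1 mM GSH, 0.5 mM CHP, 0.5 mM NADPH, 100 nM GR, 0.01% BSA, following 30 min enzyme–compound preincubation.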

For assay [2], the target named is Luciferin 4-monooxygenase (Photinus pyralis) (UniProt P08659). Nature of the assay: Primary firefly luciferase (FLuc) qHTS assay for identification of artifact compounds. (AID 1845220). Note: nearly all actives have a fitted effect of over 60% in size. Note: potency is the fitted concentration of half-maximal effect. In short, it runs like this:
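Enzymatic FLuc inhibition assay: compounds pre-exposed to luciferin/ATP (10 uM each) for 15 min, then purified P. pyralis enzyme at 10 nM added. Read-out: luminescence at 5 min.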
(qHTS replaces the single test concentration by a dilution series.)

Assay [3] in a line: Primary fluorescence-based thiol-reactive (MSTI) qHTS assay for identification of artifact compounds. (AID 1845221). Note: nearly all actives have a fitted effect of over 65% in size. Note: potency is the fitted concentration of half-maximal effect. The method, boiled down:
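Curve-fitted percent inhibition (4-parameter Hill) derived from fluorescence, Ex 525/Em 598 nm, scaled with Acetyl-MSTI and MSTI; 1 h incubation at room temperature.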

The test system of assay [4] is Nanoluciferase (engineered Oplophorus gracilirostris luciferase). Nature of the assay: Primary Nanoluciferase (NLuc) qHTS assay for identification of artifact compounds. (AID 1845222).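 Note: NLuc secreted into diluted conditioned medium of S16 cells; series mostly up to about 54 µM.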 In short, it runs like this: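 S16 cell supernatant NLuc, 1:55; cpds qHTS; 15 min RT dark; Nano-Glo substrate 1:100, 5 min; luminescence; Hill fit of % inhibition.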
For assay [5], the target named is Phospholipid hydroperoxide glutathione peroxidase GPX4 (Homo sapiens) (UniProt P36969). Put plainly: Primary qHTS Assay for Inhibitors of Recombinant Selenoprotein Glutathione Peroxidase 4 (GPX4) (AID 1845192). Note: nearly all actives have a fitted effect of over 65% in size. Note: potency is the fitted concentration of half-maximal effect. In short, it runs like this:
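Steps: GPX4 plus compound, 30 min RT; add GR/GSH/NADPH master mix; start with cumene hydroperoxide; read 340/450 nm fluorescence at 0 and 15 min. Finals were 200 nM GPX4, 1 mM GSH, 0.5 mM CHP, 0.5 mM NADPH, 100 nM GR.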

Structures are written as SMILES. Records with an inconclusive call do not appear. Activity calls are given as the source filed them. Calls come from the whole dose curve; as a rule, active = well fitted curve in the direction sought with a large enough effect; inconclusive = small, poorly fitted or top-dose-only effect, or another doubt; inactive = no such curve, though single readings can be large; an effect the other way counts as inactive or inconclusive.

The record followed here is PubChem BioAssay (NCATS).

Glutathione peroxidase 1 (Homo sapiens), sequence (P07203 whole entry, looked up): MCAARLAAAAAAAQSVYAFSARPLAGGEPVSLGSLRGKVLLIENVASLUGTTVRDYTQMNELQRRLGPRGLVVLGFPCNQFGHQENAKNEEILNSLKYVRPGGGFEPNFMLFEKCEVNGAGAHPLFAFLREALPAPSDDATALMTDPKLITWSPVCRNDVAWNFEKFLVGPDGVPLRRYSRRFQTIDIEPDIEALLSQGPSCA
Phospholipid hydroperoxide glutathione peroxidase GPX4 (Homo sapiens), sequence (P36969 whole entry, looked up): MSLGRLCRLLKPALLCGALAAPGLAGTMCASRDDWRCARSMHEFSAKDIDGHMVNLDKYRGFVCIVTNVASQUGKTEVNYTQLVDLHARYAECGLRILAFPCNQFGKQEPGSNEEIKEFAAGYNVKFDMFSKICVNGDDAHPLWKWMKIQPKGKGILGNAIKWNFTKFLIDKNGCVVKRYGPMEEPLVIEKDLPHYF

With `Cc1ccc(OC[C@H](O)[C@H](C)NC(C)C)c2c1CCC2`, the Potency entry in assay [1], in assay [2], in assay [3] and in assay [4] was “inactive” throughout.
Turning to `CCS(=O)c1nc(-c2cccc(OCc3ccccc3)c2)cc(C(F)(F)F)n1` (stereo not drawn), the Potency result in assay [1], in assay [2] and in assay [3] was “inactive” in each case.
Consider `O=C(N[C@H]1CCN(C(=O)c2cc(C(F)(F)F)cc(C(F)(F)F)c2)[C@H](Cc2ccc(Cl)cc2)C1)c1ccnc2ccccc12`, for which the Potency entry in assay [1], in assay [2], in assay [3] and in assay [4] was “inactive” in each case.
As to `C=C1C(=O)O[C@H]2/C=C(/C)[C@@H](OC(C)=O)C/C=C(\C)C[C@@H](OC(=O)/C(=C/C)COC(=O)/C(=C/C)CO)[C@@H]12`, the Potency result in assay [1], in assay [2], in assay [3] and in assay [4] was “inactive” each time.
Regarding `Cc1ccc(CNc2ncnc3ccc(-c4ccc(CO)o4)cc23)o1`, the Potency result in assay [1], in assay [2], in assay [3] and in assay [4] was “inactive” each time.
On to `COc1ccc2cc3c(NC(=O)c4ccco4)nn(C)c3nc2c1`, for which the Potency result in assay [1], in assay [2] and in assay [3] was “inactive” each time.
Regarding `O=C1c2ccc(Nc3ccc(F)cc3F)cc2CCc2ccc(OCC(O)CO)cc21` (stereo not drawn), the Potency entry in assay [1], in assay [2], in assay [3] and in assay [4] was “inactive” each time.
`O=C(Nc1cc(C(F)(F)F)cc(C(F)(F)F)c1)c1cnc(Cl)nc1C(F)(F)F`: the Potency entry in assay [1], in assay [2], in assay [3] and in assay [4] was “inactive” each time.
Regarding `CC(C)S(=O)(=O)c1ccc2nccc(Nc3ccc4scnc4c3)c2c1`, the Potency result in assay [1], in assay [2], in assay [3] and in assay [4] was “inactive” each time.
For the molecule `CCC(CC)C(c1ccc(Nc2nc3ccccc3s2)cc1)n1cncn1` (stereo not drawn), the Potency entry in assay [1], in assay [2], in assay [3] and in assay [4] was “inactive” in each case.
For `O=S1(=O)CCN(Cc2cc(NCC3CCOCC3)c3[nH]c(-c4ccccc4)cc3c2)CC1`, the Potency entry in assay [1], in assay [2] and in assay [4] was “inactive” each time. In assay [3], the Potency was 1.19 µM (active).
As for `C#CC(=O)N(c1ccc(OC)cc1OC)C(C(=O)NCC(=O)OCC)c1cccs1` (stereo not drawn), the Potency entry in assay [1], in assay [2], in assay [3] and in assay [4] was “inactive” each time.
`NC(N)=NC(=O)c1cnn(-c2cccc3ncccc23)c1C1CC1`: the Potency entry in assay [1], in assay [2], in assay [3] and in assay [4] was “inactive” in each case.
`S=C(c1ccc(-c2ccc(Cl)c(Cl)c2)o1)N1CCCCC1`: the Potency in assay [1] is 25.5 µM (active); in assay [2], 1.69 µM (active). The Potency entry in assay [4] is “inactive”.
For `COc1ccc2nc3n[nH]c(C)c3c(NCCOCCO)c2c1`, the Potency result in assay [1], in assay [2] and in assay [4] was “inactive” in each case.
Take `Oc1cccc(-c2c3nc(c(-c4cccc(O)c4)c4ccc([nH]4)c(-c4cccc(O)c4)c4nc(c(-c5cccc(O)c5)c5ccc2[nH]5)CC4)C=C3)c1`: in assay [5], the Potency result was “inactive”.
Turning to `C=C1/C(=C/C=C2\CCC[C@]3(C)[C@@H]([C@H](C)/C=C/[C@H](O)C4CC4)CC[C@@H]23)C[C@@H](O)C[C@@H]1O`, the Potency entry in assay [5], in assay [2] and in assay [3] was “inactive” each time.
In the case of `CCCn1ncc(CN2CCCC(C(=O)c3cccc(OC(C)C)c3)C2)c1C` (stereo not drawn), the Potency entry in assay [1], in assay [2], in assay [3] and in assay [4] was “inactive” in each case.
On to `NCCCC[C@H](NC(=O)[C@@H]1CCCN1C(=O)[C@@H]1CSSC[C@H](N)C(=O)N[C@@H](Cc2ccc(O)cc2)C(=O)N[C@@H](Cc2ccccc2)C(=O)N[C@@H](CCC(N)=O)C(=O)N[C@@H](CC(N)=O)C(=O)N1)C(=O)NCC(N)=O`, for which the Potency in assay [5] is 17.8 µM (active).
Still for that read-out and setting: the same measure for `CO/N=C(\C(=O)N[C@@H]1C(=O)N2C(C(=O)OCOC(=O)C(C)(C)C)=C(/C=C\c3scnc3C)CS[C@H]12)c1csc(N)n1`: 14.1 µM (active).
Turning to `N#C/C(=C1\Nc2ccccc2S1)c1ccnc(NCCc2cccnc2)n1`, the Potency entry in assay [5] and in assay [2] was “inactive” throughout. The Potency in assay [3] was 1.34 µM (active).
For the molecule `CC(=O)Nc1cccc(-c2csc(Nc3cc(C)ccn3)n2)c1`, in assay [5], the Potency result is “inactive”. The Potency in assay [2] is 3.01 µM (active).
With `O=C(NO)c1ccc(CC(=O)N(CCO)c2ccccc2)cc1`, the Potency entry in assay [1], in assay [2] and in assay [4] was “inactive” in each case.
As for `Cn1ncnc1[C@@H]1c2n[nH]c(=O)c3cc(F)cc(c23)N[C@H]1c1ccc(F)cc1`, the Potency entry in assay [1], in assay [2] and in assay [4] was “inactive” throughout.
`O=[N+]([O-])c1ccc(Oc2ccc3c(c2)CCC(c2ccccc2)O3)nc1` (stereo not drawn): the Potency result in assay [1], in assay [2] and in assay [4] was “inactive” in each case.
Consider `Cc1nc2ccc(CN(C)c3ccc(C(=O)NC(CCC(=O)O)C(=O)O)s3)cc2c(=O)[nH]1` (stereo not drawn), for which the Potency result in assay [5] and in assay [2] was “inactive” throughout.
With `COc1cccc(NCCC2(c3ccccc3)CC(C)(C)OC(C)(C)C2)c1`, the Potency entry in assay [1], in assay [2] and in assay [4] was “inactive” in each case.
Turning to `CCOc1ccc(N=C(C)Nc2ccc(OCC)cc2)cc1`, in assay [5], the Potency entry is “inactive”.
Take `CN(C)C(=O)Nc1cc(-c2ccccc2)ccc1N(C)C`: the Potency entry in assay [1] and in assay [4] was “inactive” throughout. The Potency in assay [3] was 2.38 µM (active).
Consider `C/C=C/C=C/c1cc2c(C=O)c(O)c(CC=C(C)C)cc2o1`, for which the Potency result in assay [1] and in assay [4] was “inactive” each time. Besides, in assay [3], the Potency is 21.2 µM (active).
Regarding `COC(=O)N1CC2(CC2)C[C@H](C(=O)NO)[C@H]1C(=O)N1CCN(c2ccccc2)CC1`, in assay [5], the Potency entry was “inactive”.
